Activity calls are given as the source filed them. Rule for the calls: active = hit-call score of the fitted dose curve at least 0.9, where 1 is the maximum; inactive = score below 0.9.
Experiments:
[1] = read-out: Tumor necrosis factor receptor superfamily member 6 (Homo sapiens) (UniProt P25445); assay: LTEA_HepaRG_FAS: Life Technologies and Expression Analysis (LTEA) Assay for Fas cell surface death receptor (FAS) using HepaRG (AID 2283447); conditions: mRNA level, 48 h; actives raise or lower the signal
Method in brief: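 FAS transcript level was measured by TaqMan qRT-PCR against three housekeeping genes after 48 h chemical exposure. Cells were HepaRG, 0.5% DMSO vehicle, with a top concentration of 100 uM and half-log dilutions over eight points, in duplicate.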

[2] = read-out: Fatty acid synthase (Homo sapiens) (UniProt P49327); assay: LTEA_HepaRG_FASN: Life Technologies and Expression Analysis (LTEA) Assay for Fatty Acid Synthase (FASN) using HepaRG (AID 2283448); conditions: mRNA level, 48 h; actives raise or lower the signal
Method in brief: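 FASN transcript measured by TaqMan qRT-PCR, normalised to three housekeeping genes, after 48 h chemical exposure of HepaRG cells. Eight-point half-log series from 100 uM in 0.5% DMSO, duplicates; gain or loss fitted against vehicle.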

[3] = read-out: Cyclin D2 (CCND2), CCND2 (gene 894); assay: LTEA_HepaRG_CCND2: Life Technologies and Expression Analysis (LTEA) Assay for Cyclin D2 (CCND2) using HepaRG (AID 2283449); conditions: mRNA level, 48 h; actives raise or lower the signal
Method in brief: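 CCND2 transcript levels, quantified by qRT-PCR and normalised to three housekeeping genes, were fitted bidirectionally against 0.5% DMSO. HepaRG cultures were dosed 48 h in duplicate with an 8-point half-log series up to 100 uM.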

[4] = read-out: Cyclin Dependent Kinase Inhibitor 1A (CDKN1A), CDKN1A (gene 1026); assay: LTEA_HepaRG_CDKN1A: Life Technologies and Expression Analysis (LTEA) Assay for Cyclin Dependent Kinase Inhibitor 1A (CDKN1A) using HepaRG (AID 2283450); conditions: mRNA level, 48 h; actives raise or lower the signal
Method in brief: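 Differentiated HepaRG cells in serum-free induction medium, exposed 48 h in duplicate to eight half-log concentrations up to 100 uM in 0.5% DMSO. mRNA measured by TaqMan qRT-PCR, normalized to ACTB, GAPDH, POLR2A; bidirectional fit versus DMSO.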

[5] = read-out: Cyclin D1 (CCND1), CCND1 (gene 595); assay: LTEA_HepaRG_CCND1: Life Technologies and Expression Analysis (LTEA) Assay for Cyclin D1 (CCND1) using HepaRG (AID 2283451); conditions: mRNA level, 48 h; actives raise or lower the signal;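 for AC50: TaqMan qRT-PCR transcript level normalised to ACTB GAPDH and POLR2A housekeeping genes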
Method in brief: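 Differentiated HepaRG cells exposed 48 h in serum-free induction medium to eight half-log concentrations from 100 uM top, 0.5% DMSO, duplicates. CCND1 mRNA measured by Fluidigm TaqMan qRT-PCR, normalised to ACTB, GAPDH, POLR2A; bidirectional fit.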

[6] = read-out: catalase (CAT), CAT (gene 847); assay: LTEA_HepaRG_CAT: Life Technologies and Expression Analysis (LTEA) Assay for catalase (CAT) using HepaRG (AID 2283452); conditions: mRNA level, 48 h; actives raise or lower the signal
Method in brief: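 Expression of CAT was quantified by TaqMan qRT-PCR with ACTB/GAPDH/POLR2A normalization after 48 h chemical exposure of HepaRG. Eight-point half-log series, top 100 uM, in 0.5% DMSO; gain or loss fitted against vehicle.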

[7] = read-out: flavin-containing dimethylaniline monooxygenases 3 (FMO3), FMO3 (gene 2328); assay: LTEA_HepaRG_FMO3: Life Technologies and Expression Analysis (LTEA) Assay for flavin-containing dimethylaniline monooxygenases 3 (FMO3) using HepaRG (AID 2283453); conditions: mRNA level, 48 h; actives raise or lower the signal
Method in brief: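 FMO3 transcript quantified by TaqMan qRT-PCR against three housekeeping genes after 48 h chemical exposure of HepaRG cells. Eight-point half-log series, top 100 uM, 0.5% DMSO vehicle; phenobarbital 1mM induction control; up- or down-regulation fitted.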

[8] = read-out: Cytochrome P450 (CYP1A1), CYP1A1 (gene 1543); assay: LTEA_HepaRG_CYP1A1: Life Technologies and Expression Analysis (LTEA) Assay for Cytochrome P450 (CYP1A1) using HepaRG (AID 2283454); conditions: mRNA level, 48 h; actives raise or lower the signal
Method in brief: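 Differentiated human HepaRG cells, after 48 h plating, exposed in duplicate for 48 h in serum-free induction medium to 8 half-log concentrations up to 100 uM in 0.5% DMSO. CYP1A1 mRNA by qRT-PCR, normalized to ACTB/GAPDH/POLR2A; bidirectional fit versus DMSO.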

[9] = read-out: CFLAR gene, CFLAR (gene 8837); assay: LTEA_HepaRG_CFLAR: Life Technologies and Expression Analysis (LTEA) Assay for CFLAR gene using HepaRG (AID 2283455); conditions: mRNA level, 48 h; actives raise or lower the signal
Method in brief: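 Transcript level by qRT-PCR (normalized to ACTB, GAPDH and POLR2A) after 48 h chemical exposure of HepaRG cells, top concentration 100 uM with half-log steps, 0.5% DMSO vehicle, duplicates; fitted bidirectionally against DMSO baseline.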

[10] = read-out: Forkhead box O1 (FOXO1), FOXO1 (gene 2308); assay: LTEA_HepaRG_FOXO1: Life Technologies and Expression Analysis (LTEA) Assay for Forkhead box O1 (FOXO1) using HepaRG (AID 2283456); conditions: mRNA level, 48 h; actives raise or lower the signal
Method in brief: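 FOXO1 transcript quantified by qRT-PCR after 48 h chemical exposure (top 100 uM, half-log steps, 0.5% DMSO) of HepaRG cells, housekeeping-normalized (ACTB/GAPDH/POLR2A). Changes fitted in both directions relative to vehicle.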

[11] = read-out: growth arrest and DNA damage 45 (GADD45A), GADD45A (gene 1647); assay: LTEA_HepaRG_GADD45A: Life Technologies and Expression Analysis (LTEA) Assay for growth arrest and DNA damage 45 (GADD45A) using HepaRG (AID 2283458); conditions: mRNA level, 48 h; actives raise or lower the signal
Method in brief: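 GADD45A expression was measured by TaqMan qRT-PCR against three housekeeping genes (ACTB, GAPDH, POLR2A) after 48 h treatment of HepaRG cells. Eight-point half-log series up to 100 uM in 0.5% DMSO, run in duplicate.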

[12] = read-out: Forkhead box O3 (FOXO3), FOXO3 (gene 2309); assay: LTEA_HepaRG_FOXO3: Life Technologies and Expression Analysis (LTEA) Assay for Forkhead box O3 (FOXO3) using HepaRG (AID 2283459); conditions: mRNA level, 48 h; actives raise or lower the signal
Method in brief: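 FOXO3 transcript measured by qRT-PCR (normalized to ACTB, GAPDH, POLR2A) after 48 h exposure of HepaRG cells in serum-free induction medium. Duplicates, eight half-log concentrations up to 100 uM, 0.5% DMSO; gain or loss fitted against DMSO.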

[13] = read-out: ABC Transporter (ABCB1), ABCB1 (gene 5243); assay: LTEA_HepaRG_ABCB1: Life Technologies and Expression Analysis (LTEA) Assay for ABC Transporter (ABCB1) using HepaRG (AID 2283460); conditions: mRNA level, 48 h; actives raise or lower the signal
Method in brief: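 ABCB1 transcript level measured by TaqMan qRT-PCR against three housekeeping genes after 48 h chemical exposure of differentiated HepaRG cells. Top concentration 100 uM, half-log steps, eight points, 0.5% DMSO vehicle; bidirectional fit relative to DMSO.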

[14] = read-out: ABC Transporter (ABCC3), ABCC3 (gene 8714); assay: LTEA_HepaRG_ABCC3: Life Technologies and Expression Analysis (LTEA) Assay for ABC Transporter (ABCC3) using HepaRG (AID 2283462); conditions: mRNA level, 48 h; actives raise or lower the signal
Method in brief: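 Differentiated human HepaRG cells exposed 48 h in serum-free induction medium, 0.5% DMSO vehicle, 8-point half-log series to 100 uM in duplicate. ABCC3 mRNA by qRT-PCR, normalised to ACTB, GAPDH, POLR2A; bidirectional fit vs DMSO.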

[15] = read-out: ABC Transporter (ABCB11), ABCB11 (gene 8647); assay: LTEA_HepaRG_ABCB11: Life Technologies and Expression Analysis (LTEA) Assay for ABC Transporter (ABCB11) using HepaRG (AID 2283463); conditions: mRNA level, 48 h; actives raise or lower the signal
Method in brief: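 ABCB11 transcript levels quantified by TaqMan qRT-PCR against three housekeeping genes after 48 h chemical exposure of HepaRG cultures. Concentrations up to 100 uM in half-log steps, 0.5% DMSO vehicle; both induction and suppression scored.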

[16] = read-out: ABC Transporter (ABCC2), ABCC2 (gene 1244); assay: LTEA_HepaRG_ABCC2: Life Technologies and Expression Analysis (LTEA) Assay for ABC Transporter (ABCC2) using HepaRG (AID 2283464); conditions: mRNA level, 48 h; actives raise or lower the signal
Method in brief: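 Differentiated HepaRG cells in serum-free induction medium exposed 48 h to eight half-log concentrations up to 100 uM, 0.5% DMSO, in duplicate. ABCC2 mRNA measured by qRT-PCR (TaqMan, Fluidigm), normalized to ACTB, GAPDH and POLR2A. Fitted in both directions against DMSO.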

[17] = read-out: Broad substrate specificity ATP-binding cassette transporter ABCG2 (Homo sapiens) (UniProt Q9UNQ0); assay: LTEA_HepaRG_ABCG2: Life Technologies and Expression Analysis (LTEA) Assay for ABC Transporter (ABCG2) using HepaRG (AID 2283465); conditions: mRNA level, 48 h; actives raise or lower the signal
Method in brief: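 ABCG2 transcript was quantified by TaqMan qRT-PCR against three housekeeping genes in HepaRG cells. Cells were treated in duplicate for 48 h across an 8-point half-log series up to 100 uM, with 0.5% DMSO vehicle. Gain or loss versus DMSO was fit.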

[18] = read-out: ATP-citrate lyase (ACLY), ACLY (gene 47); assay: LTEA_HepaRG_ACLY: Life Technologies and Expression Analysis (LTEA) Assay for ATP-citrate lyase (ACLY) using HepaRG (AID 2283466); conditions: mRNA level, 48 h; actives raise or lower the signal
Method in brief: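 ACLY mRNA quantified by qRT-PCR on Fluidigm arrays against three housekeeping genes, after 48 h chemical treatment of HepaRG cells (top concentration 100 uM, half-log steps, 0.5% DMSO vehicle). Up- or down-regulation fitted relative to DMSO.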

[19] = read-out: growth arrest and DNA damage 45 (GADD45B), GADD45B (gene 4616); assay: LTEA_HepaRG_GADD45B: Life Technologies and Expression Analysis (LTEA) Assay for growth arrest and DNA damage 45 (GADD45B) using HepaRG (AID 2283461); conditions: mRNA level, 48 h; actives raise or lower the signal
Method in brief: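 Differentiated human HepaRG cells in serum-free induction medium exposed 48 h in duplicate to eight concentrations, top 100 uM, half-log steps, 0.5% DMSO. GADD45B mRNA by TaqMan qRT-PCR, normalized to ACTB, GAPDH, POLR2A; bidirectional fit versus DMSO.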

[20] = CEETOX_H295R_TESTO: CeeTox H295R High-throughput Steroidogenesis Assay for Testosterone (TESTO) (AID 2283457); conditions: actives raise or lower the signal
Method in brief: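 H295R adrenal cells, passage ≤10, exposed to chemicals for 48 h. Testosterone in medium measured by MTBE extraction and HPLC-MS/MS against a 7-point standard curve. Bidirectional fit versus DMSO; MTT viability checked in the same wells.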

Measured: AC50

Chain of Broad substrate specificity ATP-binding cassette transporter ABCG2 (Homo sapiens) (Q9UNQ0 whole entry, looked up): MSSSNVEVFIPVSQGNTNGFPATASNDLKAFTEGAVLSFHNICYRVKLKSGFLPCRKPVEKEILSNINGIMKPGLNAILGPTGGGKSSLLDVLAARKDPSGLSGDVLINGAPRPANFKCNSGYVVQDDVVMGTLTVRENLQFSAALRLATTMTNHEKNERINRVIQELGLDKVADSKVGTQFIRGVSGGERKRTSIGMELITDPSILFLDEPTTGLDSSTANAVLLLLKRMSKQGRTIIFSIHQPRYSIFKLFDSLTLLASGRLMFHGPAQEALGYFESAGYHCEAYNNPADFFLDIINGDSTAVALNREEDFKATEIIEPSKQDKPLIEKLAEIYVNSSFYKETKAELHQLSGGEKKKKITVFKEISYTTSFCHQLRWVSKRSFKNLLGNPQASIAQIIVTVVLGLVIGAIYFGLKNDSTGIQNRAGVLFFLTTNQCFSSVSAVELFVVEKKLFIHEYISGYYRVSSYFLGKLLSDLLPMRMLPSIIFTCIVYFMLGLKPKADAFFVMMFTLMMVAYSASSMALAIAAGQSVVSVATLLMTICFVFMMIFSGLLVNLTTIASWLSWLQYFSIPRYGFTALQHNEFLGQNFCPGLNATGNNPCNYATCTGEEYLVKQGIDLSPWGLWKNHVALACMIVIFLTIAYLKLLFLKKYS
Chain of Fatty acid synthase (Homo sapiens) (P49327 whole entry, looked up): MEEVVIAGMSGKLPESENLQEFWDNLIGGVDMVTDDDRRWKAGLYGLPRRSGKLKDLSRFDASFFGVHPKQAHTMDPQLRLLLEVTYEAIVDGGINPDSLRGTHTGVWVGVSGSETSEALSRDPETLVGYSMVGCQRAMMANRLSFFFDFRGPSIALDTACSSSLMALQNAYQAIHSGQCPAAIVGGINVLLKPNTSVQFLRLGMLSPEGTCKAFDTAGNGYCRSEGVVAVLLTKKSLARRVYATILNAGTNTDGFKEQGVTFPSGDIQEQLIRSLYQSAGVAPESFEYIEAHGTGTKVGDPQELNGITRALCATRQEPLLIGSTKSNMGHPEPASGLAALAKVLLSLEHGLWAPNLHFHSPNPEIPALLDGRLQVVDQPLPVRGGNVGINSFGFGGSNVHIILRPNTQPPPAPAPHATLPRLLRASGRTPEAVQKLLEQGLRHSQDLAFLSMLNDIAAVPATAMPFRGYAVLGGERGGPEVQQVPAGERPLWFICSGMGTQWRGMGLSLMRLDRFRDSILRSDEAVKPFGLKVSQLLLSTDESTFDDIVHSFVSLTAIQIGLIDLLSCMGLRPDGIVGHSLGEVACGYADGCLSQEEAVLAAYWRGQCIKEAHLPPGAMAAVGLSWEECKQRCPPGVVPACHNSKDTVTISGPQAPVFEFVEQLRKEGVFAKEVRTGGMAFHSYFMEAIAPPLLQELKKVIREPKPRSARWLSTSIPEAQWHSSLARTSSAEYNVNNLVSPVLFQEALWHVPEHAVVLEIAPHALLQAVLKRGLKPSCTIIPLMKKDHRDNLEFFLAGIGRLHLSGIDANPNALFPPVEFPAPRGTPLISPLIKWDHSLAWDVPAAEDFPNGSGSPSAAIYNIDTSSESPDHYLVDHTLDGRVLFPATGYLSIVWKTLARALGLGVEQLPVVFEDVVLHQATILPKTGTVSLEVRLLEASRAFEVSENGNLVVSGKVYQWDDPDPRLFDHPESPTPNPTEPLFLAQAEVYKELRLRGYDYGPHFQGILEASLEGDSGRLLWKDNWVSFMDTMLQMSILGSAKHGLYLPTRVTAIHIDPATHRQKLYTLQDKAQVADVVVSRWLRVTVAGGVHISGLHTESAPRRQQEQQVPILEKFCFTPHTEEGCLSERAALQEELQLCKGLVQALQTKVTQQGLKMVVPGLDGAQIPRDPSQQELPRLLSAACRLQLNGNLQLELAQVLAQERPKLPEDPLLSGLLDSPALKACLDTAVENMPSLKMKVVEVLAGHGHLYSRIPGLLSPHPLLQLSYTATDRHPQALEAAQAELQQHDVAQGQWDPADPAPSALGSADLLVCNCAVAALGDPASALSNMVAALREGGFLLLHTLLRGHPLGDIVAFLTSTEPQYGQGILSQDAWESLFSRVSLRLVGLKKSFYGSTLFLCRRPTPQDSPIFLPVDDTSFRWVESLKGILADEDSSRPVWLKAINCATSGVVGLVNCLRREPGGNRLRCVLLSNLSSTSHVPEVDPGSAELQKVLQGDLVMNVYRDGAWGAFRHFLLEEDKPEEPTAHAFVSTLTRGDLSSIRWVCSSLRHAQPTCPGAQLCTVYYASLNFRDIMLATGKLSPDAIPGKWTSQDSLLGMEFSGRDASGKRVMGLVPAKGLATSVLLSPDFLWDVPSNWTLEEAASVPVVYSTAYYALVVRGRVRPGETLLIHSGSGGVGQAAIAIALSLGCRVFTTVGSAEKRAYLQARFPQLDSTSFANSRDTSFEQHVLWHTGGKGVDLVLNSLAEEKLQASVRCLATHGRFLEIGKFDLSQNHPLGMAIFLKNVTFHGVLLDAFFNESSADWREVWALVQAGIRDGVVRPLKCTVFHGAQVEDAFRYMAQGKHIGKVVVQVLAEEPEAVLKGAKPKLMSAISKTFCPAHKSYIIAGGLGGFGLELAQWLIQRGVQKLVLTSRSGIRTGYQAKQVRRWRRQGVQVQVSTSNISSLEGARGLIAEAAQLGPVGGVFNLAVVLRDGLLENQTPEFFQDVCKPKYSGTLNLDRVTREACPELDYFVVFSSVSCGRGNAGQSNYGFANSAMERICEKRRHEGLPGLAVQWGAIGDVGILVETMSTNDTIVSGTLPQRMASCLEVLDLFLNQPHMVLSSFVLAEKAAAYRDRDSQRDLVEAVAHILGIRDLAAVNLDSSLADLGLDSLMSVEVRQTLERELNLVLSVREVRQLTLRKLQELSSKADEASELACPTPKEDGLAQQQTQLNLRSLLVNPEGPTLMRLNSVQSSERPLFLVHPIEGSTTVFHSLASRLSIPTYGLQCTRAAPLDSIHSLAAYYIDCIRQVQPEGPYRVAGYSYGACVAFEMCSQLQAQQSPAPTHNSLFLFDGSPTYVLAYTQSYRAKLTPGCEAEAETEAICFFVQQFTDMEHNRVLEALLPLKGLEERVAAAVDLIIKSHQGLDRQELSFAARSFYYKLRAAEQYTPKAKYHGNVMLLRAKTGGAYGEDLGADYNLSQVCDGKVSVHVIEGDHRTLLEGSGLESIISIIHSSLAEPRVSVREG

C[Si](Cn1cncn1)(c1ccc(F)cc1)c1ccc(F)cc1
inactive: [1] | [3] | [11] | [12] | [13] | [14] | [18]
active: [2] 91.6 µM | [4] 50 µM | [5] 40.3 µM | [6] 50 µM | [7] 37.5 µM | [8] 5.08 µM | [9] 50 µM | [10] 74.6 µM | [15] 34.5 µM | [16] 50 µM | [17] 16.3 µM

CSC1=N[C@@](C)(c2ccccc2)C(=O)N1Nc1ccccc1
inactive: [3] | [8] | [9] | [12] | [13] | [18]
active: [1] 77.8 µM | [2] 66.1 µM | [4] 28.2 µM | [5] 50 µM | [6] 32.7 µM | [7] 30.6 µM | [10] 31.2 µM | [11] 32 µM | [14] 23.2 µM | [15] 31.4 µM | [16] 83.6 µM | [17] 13.2 µM

CC(C)[C@H](C(=O)O[C@H](C#N)c1cccc(Oc2ccccc2)c1)c1ccc(Cl)cc1
active: [8] 34.8 µM | [13] 23.2 µM | [16] 50 µM | [17] 37 µM
not listed: [20]
inactive: all other assays above

CCOC(=O)CC(SP(=O)(OC)OC)C(=O)OCC (stereo not given)
active: [8] 30.8 µM | [15] 22.7 µM
not listed: [19] | [20]
inactive: all other assays above

CCc1cccc(C)c1N(C(=O)CCl)C(C)COC (stereo not given)
active: [8] 62.6 µM
not listed: [12] | [18] | [19] | [20]
inactive: all other assays above

Cc1ccn2nc(S(=O)(=O)Nc3c(F)cccc3F)nc2n1
not listed: [19] | [20]
inactive: all other assays above

CCCSP(=O)(OCC)SCCC
active: [8] 40.8 µM | [16] 20.3 µM
not listed: [12] | [19]
inactive: all other assays above

Reference: PubChem BioAssay (EPA / NIEHS)
